# Source: PubChem BioAssay (NCI)
# Compounds without any hit were thinned out: in the full panel of roughly 83,000, 20% have a hit.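 Plates (96-well) were seeded with cells, treated with compound at one concentration, and incubated for 48 hours before percent growth was determined.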 Values without a mark were called inactive. Activity calls are given as the source filed them. How the source made its calls: active means growth percent below 10; inactive means the rest.
# Key:
# Assay in all cases: NCI-60 one-dose screen, 48 h (100 = growth as untreated, 0 = no growth, -100 = all killed)
# Conditions in all cases: 10 µM unless noted
# HCT-15 colon = tested on: HCT-15 colon
# HT29 colon = tested on: HT29 colon
# SNB-75 CNS = tested on: SNB-75 CNS
# SNB-19 CNS = tested on: SNB-19 CNS
# U251 CNS = tested on: U251 CNS
# PC-3 prostate = tested on: PC-3 prostate
# SK-MEL-5 melanoma = tested on: SK-MEL-5 melanoma
# UACC-62 melanoma = tested on: UACC-62 melanoma
# LOX IMVI melanoma = tested on: LOX IMVI melanoma
# SK-MEL-28 melanoma = tested on: SK-MEL-28 melanoma
# SK-MEL-2 melanoma = tested on: SK-MEL-2 melanoma
# EKVX NSCLC = tested on: EKVX NSCLC
# SN12C renal = tested on: SN12C renal
# UO-31 renal = tested on: UO-31 renal
# TK-10 renal = tested on: TK-10 renal
# ACHN renal = tested on: ACHN renal
# CAKI-1 renal = tested on: CAKI-1 renal
# A498 renal = tested on: A498 renal
# CCRF-CEM leukemia = tested on: CCRF-CEM leukemia
# MOLT-4 leukemia = tested on: MOLT-4 leukemia
Structure (SMILES),growth (HCT-15 colon),growth (HT29 colon),growth (SNB-75 CNS),growth (SNB-19 CNS),growth (U251 CNS),growth (PC-3 prostate),growth (SK-MEL-5 melanoma),growth (UACC-62 melanoma),growth (LOX IMVI melanoma),growth (SK-MEL-28 melanoma),growth (SK-MEL-2 melanoma),growth (EKVX NSCLC),growth (SN12C renal),growth (UO-31 renal),growth (TK-10 renal),growth (ACHN renal),growth (CAKI-1 renal),growth (A498 renal),growth (CCRF-CEM leukemia),growth (MOLT-4 leukemia)
Nc1nn2c(-c3cc4cc(Br)ccc4oc3=O)ccnc2c1N=Nc1ccc(S(N)(=O)=O)cc1,103%,92.4%,116%,41.6%,28.1%,87.5%,63.7%,83.7%,63.8%,80.7%,94.6%,91.9%,74%,76.6%,114%,95.7%,81%,149%,82.3%,89.9%
CCN(C(=O)CN1C(=O)/C(=C/c2ccco2)SC1=S)C1CCS(=O)(=O)C1 (stereo not given),88.8%,102%,75.3%,91.8%,104%,109%,91.9%,92.6%,90.6%,98%,99.2%,98%,106%,83.6%,121%,114%,91.4%,105%,105%,103%
CCCn1c(NC(=O)c2cccc(C(N)=O)c2)nc2ccc(CN3CCCCC3)cc21,67.1%,91%,128%,111%,106%,63.2%,102%,113%,93.4%,106%,105%,103%,88%,65.3%,99.3%,60.3%,50.2%,159%,96.4%,98.9%
O=C(CSc1nc2ccccc2c(=O)[nH]1)Nc1ccccc1C(=O)O,86.6%,124%,139%,95.7%,101%,110%,94.9%,84.8%,84.8%,93.7%,116%,92.3%,98.9%,71.8%,116%,89.3%,89.9%,216%,90.5%,97%
COc1nc(N)ncc1-c1ccc2ncnc(N3CCc4cc(F)c(Cl)cc43)c2c1,23.7%,36.7%,-52.7% (active),1.32% (active),-44.9% (active),66.3%,57.5%,50%,14.5%,31.3%,25.7%,24.2%,-40.9% (active),-32.4% (active),-50% (active),-84.7% (active),4.22% (active),-15.6% (active),61.6%,62.9%
COc1c2c(cc3c1C(CCc1ccccc1)N(C)CC3)OCO2 (stereo not given),9.64% (active),-13.3% (active),-1.4% (active),8.54% (active),-32.5% (active),12.7%,-98.2% (active),-24% (active),-92% (active),-5.44% (active),-18.1% (active),16.1%,8.61% (active),14.3%,33.5%,14.9%,14.5%,-15.4% (active),14.2%,8.71% (active)
COc1ccccc1Nc1nnc(-c2c[nH]c3ccccc23)o1,11.5%,7.44% (active),44%,43.4%,4.61% (active),16.4%,-32.7% (active),22.9%,7.77% (active),49.2%,-13.6% (active),10.2%,14.5%,32.5%,22.8%,23.1%,22%,81.9%,8.16% (active),1.78% (active)
CC(=O)c1c2c(c3ccc4c5ccccc5ccc4n13)C(=O)c1ccccc1C2=O,81.6%,107%,93.8%,65.4%,82.9%,77.5%,63.7%,87%,64.5%,101%,93.3%,77%,89.9%,59.3%,118%,75.6%,85.6%,189%,99.9%,90.6%
COc1ccc(-c2cc(-c3ccccc3)c(C#N)c(=O)[nH]2)cc1S(N)(=O)=O,106%,105%,89.4%,92.3%,98.5%,97.2%,104%,110%,94.5%,107%,104%,95.9%,124%,89.8%,96.8%,103%,96.4%,91.2%,113%,136%
Clc1ccc(-c2nc3c4c(-c5ccccc5)c(-c5ccccc5)n(Cc5ccccc5)c4ncn3n2)cc1,13.6%,-2% (active),-23.1% (active),8.49% (active),15.1%,-1.48% (active),-94.6% (active),11.7%,11.9%,36.2%,-10.4% (active),2.2% (active),0.356% (active),1.71% (active),24.1%,-4.9% (active),-20.1% (active),-17.4% (active),-2.09% (active),-5.99% (active)
O=C(N/N=C/c1ccc(B(O)O)s1)c1[nH]c2ccc(Br)cc2c1-c1ccccc1,-92.4% (active),-63.3% (active),-72.7% (active),-97.3% (active),-79.8% (active),-9.11% (active),-95.3% (active),-99.5% (active),-99.3% (active),-93.3% (active),-82.6% (active),-98.8% (active),-79.4% (active),-76.3% (active),-93.2% (active),-100% (active),-59.8% (active),-88.3% (active),-16.5% (active),-8% (active)
CC1=C(C(=O)Nc2ccccc2)C(c2cccc3ccccc23)n2c(nc3ccccc32)N1 (stereo not given),64.6%,40.5%,-63% (active),20.2%,25%,31.3%,82.6%,66.8%,53.5%,70%,99.7%,67.4%,18.5%,59%,81%,27.6%,5.8% (active),102%,65.4%,67.5%
O=C(c1ccc(Cl)cc1)C1[C@H](c2ccccc2Cl)[C@@H](c2ccccc2)NC12C(=O)Nc1ccccc12 (stereo not given in full),-25.8% (active),-71.7% (active),-4.03% (active),7.09% (active),-26.4% (active),-3.66% (active),-97.1% (active),-73.3% (active),-97.9% (active),-57.3% (active),-85.3% (active),1.03% (active),-89.1% (active),3.34% (active),12.1%,1.1% (active),3.65% (active),-29% (active),4.66% (active),-32.1% (active)
O=CNc1cccc(-n2cnc3cc(-c4ccc(O)cc4)ccc32)c1,15.5%,22.7%,21.4%,43.3%,25.4%,49%,35.6%,38.2%,21.2%,56.2%,79.2%,71.5%,22.9%,10.3%,79.3%,16.9%,42.2%,147%,23%,27.7%
CC(=O)c1ccc2c(N)c(C(=O)Nc3ccc(C(F)(F)F)cc3)sc2n1,40.7%,82.2%,84.7%,67.9%,72.6%,70.2%,-5% (active),59.7%,37.8%,87.2%,67.7%,40.7%,73%,73.8%,67%,66.2%,56.9%,126%,60.9%,32.7%
CC1=C(C)C(=O)C(NCCN2CCOCC2)=C(Br)C1=O,90.7%,93.7%,106%,91.3%,44.8%,61.8%,62.1%,39.4%,-28.5% (active),75.4%,68.9%,46.4%,52%,44.7%,150%,62.3%,45.3%,124%,-21% (active),0.284% (active)
